Source: PubChem BioAssay (Buhrlage Lab, Dana-Farber Cancer Institute and Novartis Institutes for BioMedical Research (Cambridge, Mass))
Most compounds without a hit are left out; they make up all but 12% or so of the library.
USP28 block – human USP28 deubiquitinase inhibition; AID 1645857; Q96RU2; purified USP28, Ub-rhodamine cleavage fluorescence, 30 min; inhibition, % at 25 µM; hit rate 3% among 47,000
USP17 block – blocks human USP17 ubiquitin-rhodamine cleavage | purified USP17, Ub-rhodamine cleavage fluorescence, 3 h | inhibition, % at 50 µM | hit rate 6.5% among 47,000 | AID 1645855
OTUD3 inh – blocks human OTUD3 ubiquitin-rhodamine cleavage. purified OTUD3, Ub-rhodamine fluorescence, 2 h. inhibition, % at 25 µM. hit rate 0.7% among 47,000. AID 1645858
USP30 inh – blocks human USP30 ubiquitin-rhodamine cleavage; Q70CQ3; hit rate 5.3% among 47,000; AID 1645860; purified USP30, Ub-rhodamine cleavage fluorescence; inhibition, % at 25 µM
Target sequence (Q70CQ3 whole entry, looked up): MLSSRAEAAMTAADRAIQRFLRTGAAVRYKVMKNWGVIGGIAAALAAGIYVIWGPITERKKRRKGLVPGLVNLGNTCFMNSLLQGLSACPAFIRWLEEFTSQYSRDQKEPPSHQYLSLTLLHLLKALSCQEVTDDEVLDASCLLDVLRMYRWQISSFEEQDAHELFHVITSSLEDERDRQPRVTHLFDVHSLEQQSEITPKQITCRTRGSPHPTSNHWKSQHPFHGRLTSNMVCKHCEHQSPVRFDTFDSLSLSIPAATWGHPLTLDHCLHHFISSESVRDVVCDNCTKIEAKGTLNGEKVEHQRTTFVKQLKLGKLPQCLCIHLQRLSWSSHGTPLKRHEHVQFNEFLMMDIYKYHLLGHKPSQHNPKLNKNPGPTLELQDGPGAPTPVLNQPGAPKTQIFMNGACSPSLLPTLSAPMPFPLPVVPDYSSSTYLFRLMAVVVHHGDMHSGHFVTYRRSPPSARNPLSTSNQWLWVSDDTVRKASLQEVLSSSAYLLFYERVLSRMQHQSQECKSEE
Starred values were filed as active, the others as inactive; i = inactive; nt = no result given. No stated cut-off is given here; in the data, active means inhibition above about 30%; inactive means the rest.

SMILES	USP28 block	USP17 block	OTUD3 inh	USP30 inh
CC(C)(C)c1ccc(C(=O)Nc2ccc(O)cc2C(=O)O)cc1	1	28	10	23
COCCCn1c(C(=O)Nc2cccc(OC)c2)cc2c(=O)n3cccc(C)c3nc21	-10	12	0	-80
CC(=O)Nc1cc(-c2cccc(CO)c2)cn2c(-c3ccc(S(C)(=O)=O)cc3)cnc12	-23	-11	-15	-57
Cc1sc2c(=O)n(C(C)C)cnc2c1C(=O)Nc1ccc(F)cc1	-7	3	2	-10
N#Cc1cccc(NC(=O)c2ccc(S(=O)(=O)N3CCOCC3)cc2)c1	6	11	7	9
CCC(C(=O)NCCc1csc(-c2ccccc2)n1)c1ccccc1 (stereo not drawn)	10	13	19	15
Cc1cc(OCC(=O)Nc2ccccc2)nc(N2CCCC(C)C2)n1 (stereo not drawn)	2	31*	-1	14
CC(C)(C)C(=O)C1C2C(=O)N(Cc3ccccc3)C(=O)C2C2c3ccccc3C=CN12 (stereo not drawn)	-12	56*	-20	-95
Cc1ccc(C(=O)CSc2nnc(CC(=O)Nc3ccccc3F)n2C)cc1	2	-10	-2	0
COc1ccc(-c2nc(SCC(=O)Nc3ccc(Cl)cc3F)n[nH]2)cc1	-1	59*	-4	33*
COc1ccc(NC(=O)c2cnc(N3CCCCC3)nc2C)cc1OC	44*	-19	-10	-33
O=C(CN1CCCc2ccccc21)Nc1ccc2c(c1)OCO2	-73	-72	-51	-263
CCN1CCN(c2ncc3c(=O)n(CCc4ccc(OC)c(OC)c4)ccc3n2)CC1	0	4	3	14
CCCc1cc(N2CCN(C(=O)C3CCC3)CC2)nc2nnc(C)n12	-19	nt	-4	-16
COc1ccc(-c2cc3c(=O)n(CC(=O)Nc4ccccc4C)ccn3n2)cc1	6	36*	10	31*
CC(C(=O)Nc1ccc2[nH]c(=O)[nH]c2c1)N1CCN(CC(=O)N2CCCCCC2)CC1 (stereo not drawn)	-7	0	-2	-8
NCCNC(=O)N1CCC2(CC1)OC(=O)N(Cc1ccccc1)c1ccccc12	34*	-8	5	5
COC(=O)c1c(C)nn(C)c1-c1ccno1	7	16	11	31*
CCC[C@H]1O[C@@H]2CC(=O)O[C@@H]2C2=C1C(=O)c1c(O)cccc1C2=O	54*	84*	52*	-19
Cc1ccc(Cn2ccc(NC(=O)c3cc(-c4ccco4)on3)n2)cc1	-86	30*	5	-266
CC(=O)c1cccc(NC(=O)c2ccc(-c3noc(C)n3)cc2)c1	30*	21	14	14
Cc1ccc(C2C3=C(NCCN=C3c3ccccc3)C(=O)N2c2ccccc2)cc1 (stereo not drawn)	21	-6	17	41*
O=C(NCc1ccc(Br)cc1)c1cc(-c2cccnc2)n[nH]1	15	37*	10	24
C[C@@H]1O[C@@H](O[C@H]2[C@H](O[C@H]3[C@H](O[C@H]4CC[C@@]5(C)[C@@H](CC[C@]6(C)[C@@H]5CC=C5[C@@H]7CC(C)(C)CC(=O)[C@]7(C)CC[C@]56C)[C@@]4(C)CO)O[C@H](C(=O)O)[C@@H](O)[C@@H]3O)OC[C@@H](O)[C@@H]2O)[C@H](O)[C@H](O)[C@H]1O	49*	32*	19	53*
c1ccc(-c2csc3nc(CN4CCCCC4)nc(-n4nnc5ccccc54)c23)cc1	2	5	6	9
SMILES	USP28 block	USP17 block	OTUD3 inh	USP30 inh
Cc1ccc(-c2c(NC(=O)c3cccc([N+](=O)[O-])c3)n(C)c3ccccc3c2=O)cc1	14	15	4	32*
CN(C)c1ccc(CN2CCOC[C@H]2c2ncc(-c3cccnc3)[nH]2)cc1	2	-66	0	-38
Cc1nc(N2CCCCC2)ncc1-c1cc(=O)[nH]c(Nc2nc(C)c3ccccc3n2)n1	10	66*	-4	60*
O=C(CCCn1c(=O)c2ccccc2n(CC(=O)N2CCN(c3ccccc3)CC2)c1=O)NCc1ccco1	-4	nt	6	-18
COc1ccc(-c2nc(NC(=O)Cc3ccccc3OC)sc2C)cc1	10	6	8	-9
O=C(Nc1ccc(-c2nc3ccccc3o2)cc1)c1ccc(S(=O)(=O)N2CCc3ccccc3C2)cc1	4	35*	10	34*
O=C(CSc1ccncc1)N1CCCCCC1c1cc(-c2ccc(F)cc2)on1 (stereo not drawn)	-1	-7	-9	4
COc1ccc(NC(=O)c2sc3ncn(CC(=O)N4CCN(c5ccccn5)CC4)c(=O)c3c2C)cc1OC	-1	19	3	-1
COc1ccccc1CNC(=O)c1nnn(-c2ccc(Cl)cc2)n1	24	19	23	35*
CC(Sc1nc(C2CC2)n(-c2ccccc2)n1)C(=O)Nc1ccc2[nH]c(=O)[nH]c2c1 (stereo not drawn)	0	0	-2	-3
CCCCOc1ccc(C(=O)Nc2c3c(nn2-c2ccccc2C)CSC3)cc1	19	46*	19	25
O=C(Cn1cc(-c2nc(C3CC3)no2)ccc1=O)Nc1ccccc1	0	49*	1	-19
CC1NC(=O)C(CC(N)=O)NC(=O)C(C(C)O)NC(=O)C(Cc2ccc(O)cc2)NC(=O)C(C(C)C)NC(=O)C(NC(=O)CC(O)CCCCCCCCCCCCN=C(N)N)C(C)OC1=O (stereo not drawn)	87*	34*	73*	86*
CCn1cc(CN2CCc3nc4cc(-c5ccoc5C)[nH]n4c(=O)c3C2)cn1	-50	-70	-36	-153
O=C1CN(C(=O)COc2ccc(Cl)cc2)C(c2ccccc2)c2cc(Cl)ccc2N1 (stereo not drawn)	9	5	6	6
Cc1ccc(C(C)C)c(OCC(=O)Nc2ccc3c(c2)nc(CCN2CCN(c4ccc(F)cc4)CC2)n3C)c1	-5	1	0	1
CC1Cc2cc(S(=O)(=O)N3CCC(C(=O)N4CCN(C5CCCCC5)CC4)CC3)ccc2N1C(=O)C1CC1 (stereo not drawn)	2	2	3	7
CC(C)NC(=O)N1CC(=O)N2CC[C@@H](CC(=O)N3CCOCC3)[C@@H](CCCOc3ccccc3C1)C2	72*	75*	6	100*
CNC(=O)C1CN(C(=O)c2ccc(OC)cc2)CC12CCCC2 (stereo not drawn)	-2	-1	55*	0
O=C1C/C(=C\c2cccc([N+](=O)[O-])c2)Cc2ccccc21	30	8	5	38*
COc1cc2c(cc1OC)-c1cc(NCc3cc(OC)c(OC)c(OC)c3)nc(=O)n1CC2	1	nt	41*	-5
Cc1ccc(Nc2nc(NCCc3ccccc3)nc3c2cnn3C)cc1	-9	74*	0	16
CCC(C(=O)Nc1ncc2c(n1)CC(c1ccc(OC)cc1)CC2=O)c1ccccc1 (stereo not drawn)	5	7	5	13
COc1cc2cc(CN(Cc3cccnc3)C(=O)Nc3ccc(Cl)cc3)c(=O)[nH]c2cc1OC	-13	11	-16	40*
Cc1ccc(-c2nc(CCN(C)C(=O)c3ccc(F)cc3)no2)cc1	-3	-14	-3	-3
O=C(c1cc(-c2ccccc2)nn1-c1ccccc1)N1CCN(C(=O)C2CCCO2)CC1 (stereo not drawn)	14	9	5	37*
Cc1c(C(=O)NCc2cccc(Br)c2)oc2c1-c1[nH]ncc1CC2	7	62*	-7	-29
